For 23 compounds, Potency results are on record in PubChem BioAssay (Tox21).

A short description of test [1]: qHTS RealTime-Glo MT Cell Viability Assay in HEK293 cells - 0 hour (AID 1224880). Also: top concentration of the series differs between compounds; nearly all actives have a fitted effect of over 45% in size. In outline:
(§1)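 Luminescence readout at each listed time point; HEK293, 600 cells/well, RealTime-Glo MT reagent added with cells; compounds pinned (23 nL in DMSO) after 5 h at 37 C; continuous culture at 37 C.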

A short description of test [2]: A CellTox Green Cytotoxicity Assay to monitor cytotoxicity in HEK293 cells - 32 hour (AID 1224881). Also: nearly all actives have a fitted effect of over 40% in size. Also: potency is read from the fitted curve at half-maximal effect. In outline:
(§2)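 Read-out: fluorescence of a cell-impermeant cyanine dye staining DNA of dead cells, proportional to cytotoxicity. HEK293, 600 cells/well with reagent, compound (23 nL DMSO) added after 5 h; reads at 0, 8, 16, 24, 32, 40 h.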

Test [3] in a line: A CellTox Green Cytotoxicity Assay to monitor cytotoxicity in HepG2 cells - 0 hour (AID 1224882). Also: nearly all actives have a fitted effect of over 35% in size. Also: potency is read from the fitted curve at half-maximal effect. The gist of the method:
(§3)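 HepG2, 600 cells/well premixed w/ CellTox Green; 5 h settle, 37 C/5% CO2; pintool cpd add (DMSO); 37 C, 40 h; fluorescence read at 0, 8, 16, 24, 32, 40 h.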

Test [4] can be described thus: A CellTox Green Cytotoxicity Assay to monitor cytotoxicity in HepG2 cells - 32 hour (AID 1224883). Also: nearly all actives have a fitted effect of over 50% in size. Also: potency is read from the fitted curve at half-maximal effect. The gist of the method:
as §3

Test [5] in a line: A CellTox Green Cytotoxicity Assay to monitor cytotoxicity in HEK293 cells - 8 hour (AID 1224884). Also: nearly all actives have a fitted effect of over 35% in size. Also: potency is read from the fitted curve at half-maximal effect. The gist of the method:
as §2

Test [6] is described as follows: qHTS RealTime-Glo MT Cell Viability Assay in HepG2 cells - 16 hour (AID 1224885). Also: nearly all actives have a fitted effect of over 50% in size. The gist of the method:
(§4)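 HepG2 suspension premixed with RealTime-Glo reagents is plated at 600 cells per well and left 5 h at 37 C/5% CO2. Compounds in DMSO then go in, and bioluminescence reflecting viable cell number is recorded over 40 h.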
On the technique in general: In qHTS, concentration-response curves come from the screen itself.

The nature of test [7]: qHTS RealTime-Glo MT Cell Viability Assay in HEK293 cells - 24 hour (AID 1224886). Also: nearly all actives have a fitted effect of over 50% in size. Also: potency is read from the fitted curve at half-maximal effect. In outline: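 Reads taken at 0, 8, 16, 24, 32 and 40 h from the same wells. HEK293 cells (600/well) carried RealTime-Glo reagents from seeding, with compound added after a 5 h settle at 37 C.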
Test [8] in a line: qHTS RealTime-Glo MT Cell Viability Assay in HEK293 cells - 8 hour (AID 1224887). Also: nearly all actives have a fitted effect of over 50% in size. Also: potency is read from the fitted curve at half-maximal effect. In outline:
as §1

Test [9] in a line: A CellTox Green Cytotoxicity Assay to monitor cytotoxicity in HEK293 cells - 16 hour (AID 1224888). Also: nearly all actives have a fitted effect of over 35% in size. Also: potency is read from the fitted curve at half-maximal effect. The gist of the method: as §2
A short description of test [10]: qHTS RealTime-Glo MT Cell Viability Assay in HepG2 cells - 0 hour (AID 1224889). Also: nearly all actives have a fitted effect of over 50% in size. Also: potency is read from the fitted curve at half-maximal effect. In outline: as §4

Molecules are shown by their SMILES. A number with no mark means an inactive call. Records with an inconclusive call do not appear. Activity calls are given as the source filed them. Calls follow the shape of the dose curve; as a rule, active = well fitted curve in the direction sought with a large enough effect in the repeat runs; inconclusive = weak or mixed curves; inactive = no such curve, though single readings can be large; an effect the other way counts as inactive or inconclusive.

For `CC(C)c1nnc2ccc(-c3ocnc3-c3cc(F)ccc3F)cn12`, the Potency result in test [1], in test [2], in [3], in [4], in [5] and in test [6] was “inactive” throughout. The Potency result in [9] and in test [10] was “inactive” in each case. Further, the Potency in test [7] and in [8] was 19.5 µM (active) throughout.

Turning to `CCn1nc(C)c2c1C(=O)NCC(c1ccc(O)cc1)=N2`, the Potency entry in test [1], in test [2], in test [3], in test [4], in test [5] and in test [6] was “inactive” each time. In addition, the Potency entry in [7], in test [8], in test [9] and in test [10] was “inactive” each time.

As for `CCCOC(=O)c1ccc(C(=O)OCCC)nc1`, the Potency result in test [1], in [2], in [3], in test [4], in test [5] and in test [6] was “inactive” each time. For the same compound, the Potency entry in [7], in [8], in test [9] and in test [10] was “inactive” throughout.

On to `CCCCCCCC/C=C\CCCCCCCC(=O)OC`, for which the Potency result in test [1], in [2], in [3], in test [4], in test [5] and in test [6] was “inactive” each time. Besides, the Potency result in [7], in test [8], in test [9] and in [10] was “inactive” in each case.

On to `CN(C(=O)C(Cl)Cl)c1ccc(OC(=O)c2ccco2)cc1`, for which the Potency entry in [1], in test [2], in [3], in [4], in [5] and in [6] was “inactive” in each case. Also, the Potency entry in test [7], in [8], in test [9] and in [10] was “inactive” throughout.

For the compound `CNC(=O)N(c1ccccc1)c1ccccc1`, the Potency entry in test [1], in test [2], in [3], in [4], in [5] and in [6] was “inactive” in each case. Also, the Potency entry in [7], in test [8], in test [9] and in [10] was “inactive” throughout.

Take `CC(CCO)CCc1ccccc1` (stereo unspecified): the Potency result in test [1], in test [2], in test [3], in test [4], in test [5] and in test [6] was “inactive” each time. Moreover, the Potency result in test [7], in [8], in test [9] and in test [10] was “inactive” throughout.

Take `Cc1ccc(S)cc1`: the Potency result in test [1], in test [2], in test [3], in test [5], in [6] and in [7] was “inactive” in each case. In addition, the Potency result in test [8], in test [9] and in test [10] was “inactive” each time. The Potency in test [4] is 17.4 µM (active).

With `C[C@]12CCC(=O)C=C1C=C[C@@H]1[C@@H]2CC[C@@]2(C)[C@H]1CC[C@@]21CCC(=O)O1`, the Potency result in test [1], in [2], in test [3], in test [4], in test [5] and in [6] was “inactive” in each case. Besides, the Potency entry in [7], in test [8] and in [9] was “inactive” throughout. For the same compound, in test [10], the Potency is 7.56 µM (active).

For `COCCOC`, the Potency result in test [1], in test [2], in test [3], in test [4], in [5] and in test [6] was “inactive” each time. The Potency result in test [9] was “inactive”. Besides, the Potency in test [7] was 0.74 µM (active).

Consider `c1cnc2c(n1)CCCC2`, for which the Potency entry in test [1], in test [6], in [7], in test [8] and in test [10] was “inactive” each time. For the same compound, the Potency in test [2] was 43.6 µM (active); in [3], 24.5 µM (active); in [4] it was 43.6 µM (active); in test [5], 43.6 µM (active); in [9] it was 43.6 µM (active).

For `O=C(O)c1c(O)c(-c2ccccc2)nc2ccccc12`, the Potency result in test [1], in test [2], in test [3], in [4], in test [5] and in test [6] was “inactive” each time. The Potency entry in test [7], in test [8], in test [9] and in test [10] was “inactive” throughout.

Turning to `C=CC(C)(C)CC(=O)OC`, the Potency entry in test [1], in test [2], in [3], in test [4], in [5] and in test [6] was “inactive” throughout. Further, the Potency entry in test [9] and in [10] was “inactive” throughout. The Potency in [7] was 1.38 µM (active).

Turning to `CCOC(=O)OCC`, the Potency entry in [1], in test [2], in test [3], in test [4], in test [5] and in test [6] was “inactive” in each case. For the same compound, the Potency result in test [7], in test [8], in [9] and in test [10] was “inactive” in each case.

Take `O=C(CS)OCCOC(=O)CS`: the Potency entry in test [1], in [2], in test [3], in test [4], in test [5] and in test [6] was “inactive” in each case. The Potency result in test [7], in test [8], in test [9] and in [10] was “inactive” each time.

Take `CCn1cc(C(=O)O)c(=O)c2cc(F)c(N3CCNCC3)nc21`: the Potency entry in [1], in [2], in test [3], in [4], in test [5] and in [6] was “inactive” throughout. In addition, the Potency entry in [7], in [8], in test [9] and in test [10] was “inactive” each time.

Consider `CC1(C)C(=O)N(Br)C(=O)N1Cl`, for which the Potency entry in test [1], in test [2], in [3], in test [4], in test [5] and in [6] was “inactive” in each case. Further, the Potency entry in test [7], in test [8], in [9] and in [10] was “inactive” in each case.

As for `CC(C)=CC=O`, the Potency result in test [1], in [2], in test [3], in [4], in [5] and in [6] was “inactive” each time. Besides, the Potency result in test [7], in test [8], in test [9] and in test [10] was “inactive” throughout.

As for `Oc1cc(O)c(Cl)cc1Cl`, the Potency result in [1], in [2], in [3], in [4], in test [5] and in test [6] was “inactive” each time. For the same compound, the Potency result in test [7], in [8], in test [9] and in test [10] was “inactive” throughout.

On to `Cc1nc2ccccn2c(=O)c1CCN1CCC(C(=O)c2ccc(F)cc2)CC1`, for which the Potency result in [1], in test [2], in test [3], in test [4], in [5] and in test [6] was “inactive” throughout. Further, the Potency entry in test [9] and in [10] was “inactive” throughout. The results for the Potency in test [7] and in [8] were 7.56 µM (active) and 8.49 µM (active), respectively.

Turning to `CCCOCCOCCO`, the Potency result in [1], in test [2], in [3], in test [4], in [5] and in test [6] was “inactive” throughout. Moreover, the Potency result in test [7], in [8], in test [9] and in test [10] was “inactive” each time.

For the compound `Cc1oc(C)c(C(=O)Nc2ccccc2)c1C`, the Potency result in test [1], in test [2], in test [3], in test [4], in test [5] and in [6] was “inactive” in each case. The Potency result in test [9] and in test [10] was “inactive” throughout. For the same compound, in [7], the Potency was 34.7 µM (active).

Consider `C[C@@H]1C[C@H]2[C@@H]3CCC4=CC(=O)C=C[C@]4(C)[C@@]3(F)[C@@H](O)C[C@]2(C)[C@@]1(O)C(=O)CO`, for which the Potency entry in test [1], in [2], in test [3], in test [4], in [5] and in test [6] was “inactive” in each case. Moreover, the Potency result in test [7], in test [8] and in [9] was “inactive” each time. In [10], the Potency is 22.2 µM (active).
